In PubChem BioAssay (Tox21) one finds Potency data, which are given here for 19 compounds.

Assay [1] can be described thus: qHTS assay to identify small molecule antagonists of the thyroid receptor (TR) signaling pathway - cell viability counter screen (AID 743064). Further: nearly all actives have a fitted effect of over 50% in size. Further: potency means the concentration at half of the fitted maximal effect. A digest of the protocol:
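In-well cytotoxicity read by CellTiter-Fluor (30 min, 37 C) following 23.5 h exposure of GH3 cells bearing a TRE-luciferase sensor. Compounds were added alongside 1 nM (final) T3 to drive TR transactivation.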
For orientation: Quantitative high-throughput screening tests each substance at several concentrations.

Assay [2] can be described thus: qHTS assay to identify small molecule antagonists of the thyroid receptor (TR) signaling pathway (AID 743065). Further: nearly all actives have a fitted effect of over 55% in size. Further: potency means the concentration at half of the fitted maximal effect. A digest of the protocol: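 GH3.TRE-Luc rat pituitary cells carrying two TR response elements driving luciferase were plated for 4 h, given compound plus 1 nM T3 (final), and incubated 23.5 h at 37 C. ONE-Glo luminescence measured reporter inhibition; CellTiter-Fluor fluorescence tracked cytotoxicity.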

In assay [3] the test system is thyroid hormone receptor (rat, GH3 cells). In words: qHTS assay to identify small molecule agonists of the thyroid receptor (TR) signaling pathway (AID 743066; calls by dose curve).
A short description of assay [4]: qHTS assay to identify small molecule antagonists of the estrogen receptor alpha (ER-alpha) signaling pathway using the BG1 cell line - cell viability counter screen (AID 743081).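 Further: compound given together with 17beta-estradiol as the ER stimulus; nearly all actives have a fitted effect of over 45% in size.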 Further: potency means the concentration at half of the fitted maximal effect.
Assay [5] in a line: qHTS assay to identify small molecule antagonists of the estrogen receptor alpha (ER-alpha) signaling pathway - cell viability counter screen (AID 743074; calls by dose curve;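 further: HEK293 cells carrying ER-alpha-UAS-bla reporter stimulated with 17beta-estradiol; nearly all actives have a fitted effect of over 45% in size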).
Assay [6] concerns the target Aromatase (Homo sapiens) (UniProt P11511). Description: qHTS assay to identify aromatase inhibitors (AID 743083). Further: nearly all actives have a fitted effect of over 55% in size. Further: potency means the concentration at half of the fitted maximal effect.
For assay [7], the target named is Estrogen receptor (Homo sapiens) (UniProt P03372). In words: qHTS assay to identify small molecule agonists of the estrogen receptor alpha (ER-alpha) signaling pathway (AID 743075; calls by dose curve;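 further: HEK293 GripTite cells with ER-alpha and UAS-driven beta-lactamase reporter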; further: potency means the concentration at half of the fitted maximal effect).
Assay [8] is described as follows: qHTS assay to identify small molecule antagonists of the estrogen receptor alpha (ER-alpha) signaling pathway using the BG1 cell line (AID 743080; calls by dose curve;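 further: BG1 cells stimulated with 17beta-estradiol alongside compound; nearly all actives have a fitted effect of over 25% in size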; further: potency means the concentration at half of the fitted maximal effect). Summed up:
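BG1Luc4E2, endogenous ER-alpha, 4xERE-luc; 5 d charcoal-stripped FBS, phenol red free; 24 h plating; cpd + 17beta-estradiol 21.5 h, 37 C/5% CO2; CellTiter-Fluor viability 30 min, then ONE-Glo luciferase 30 min RT.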

For assay [9], the target named is Estrogen receptor (Homo sapiens) (UniProt P03372). In words: qHTS assay to identify small molecule antagonists of the estrogen receptor alpha (ER-alpha) signaling pathway (AID 743069; active means well fitted curve in the direction sought with a large enough effect in the signal ratio in the repeat runs, not every such curve was filed as active; inconclusive means weak or mixed curves, or effect the other way; inactive means no such curve, though single readings can be large or run the other way; the % refers to the signal ratio; further: potency means the concentration at half of the fitted maximal effect). A digest of the protocol: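 A 17beta-estradiol challenge was applied right after compound transfer to ER-alpha-UAS-bla HEK293 cells previously kept in charcoal-stripped serum. Plates stood 18 hr at 37C and 5% CO2; fluorescence was read following 2 hr FRET substrate loading at room temperature.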

Assay [10] shares this target. In words: qHTS assay to identify small molecule agonists of the estrogen receptor alpha (ER-alpha) signaling pathway using the BG1 cell line (AID 743079). Further: nearly all actives have a fitted effect of over 20% in size. Further: potency means the concentration at half of the fitted maximal effect. Particulars: BG1Luc4E2 cells, ERE-luciferase agonist, 22 h; activation: at 70.3 µM (top of the series).

“And” between values parts separate entries of the source, which are not always exact repeats. Equal values may be shown once. The source made the active and inactive calls. Unless noted, the call rests on the fitted dose curve; in most records, active means well fitted curve in the direction sought with a large enough effect in the repeat runs; inconclusive means weak or mixed curves; inactive means no such curve, though single readings can be large; an effect the other way counts as inactive or inconclusive.

Aromatase (Homo sapiens), sequence (P11511 whole entry, looked up): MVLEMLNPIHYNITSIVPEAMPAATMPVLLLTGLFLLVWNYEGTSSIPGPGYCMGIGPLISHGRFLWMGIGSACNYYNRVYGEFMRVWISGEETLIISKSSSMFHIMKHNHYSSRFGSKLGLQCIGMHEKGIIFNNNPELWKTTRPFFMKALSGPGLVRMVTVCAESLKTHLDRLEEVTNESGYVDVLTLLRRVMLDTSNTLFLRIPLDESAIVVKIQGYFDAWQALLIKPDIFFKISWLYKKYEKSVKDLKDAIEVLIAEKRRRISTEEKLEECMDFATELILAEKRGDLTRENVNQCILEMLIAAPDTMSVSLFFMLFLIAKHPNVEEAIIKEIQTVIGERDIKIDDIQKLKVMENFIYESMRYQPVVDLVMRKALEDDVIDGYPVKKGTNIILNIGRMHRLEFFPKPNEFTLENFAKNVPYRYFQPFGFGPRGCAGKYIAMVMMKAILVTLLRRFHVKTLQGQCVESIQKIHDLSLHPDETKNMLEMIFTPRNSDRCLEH
Estrogen receptor (Homo sapiens), sequence (P03372 whole entry, looked up): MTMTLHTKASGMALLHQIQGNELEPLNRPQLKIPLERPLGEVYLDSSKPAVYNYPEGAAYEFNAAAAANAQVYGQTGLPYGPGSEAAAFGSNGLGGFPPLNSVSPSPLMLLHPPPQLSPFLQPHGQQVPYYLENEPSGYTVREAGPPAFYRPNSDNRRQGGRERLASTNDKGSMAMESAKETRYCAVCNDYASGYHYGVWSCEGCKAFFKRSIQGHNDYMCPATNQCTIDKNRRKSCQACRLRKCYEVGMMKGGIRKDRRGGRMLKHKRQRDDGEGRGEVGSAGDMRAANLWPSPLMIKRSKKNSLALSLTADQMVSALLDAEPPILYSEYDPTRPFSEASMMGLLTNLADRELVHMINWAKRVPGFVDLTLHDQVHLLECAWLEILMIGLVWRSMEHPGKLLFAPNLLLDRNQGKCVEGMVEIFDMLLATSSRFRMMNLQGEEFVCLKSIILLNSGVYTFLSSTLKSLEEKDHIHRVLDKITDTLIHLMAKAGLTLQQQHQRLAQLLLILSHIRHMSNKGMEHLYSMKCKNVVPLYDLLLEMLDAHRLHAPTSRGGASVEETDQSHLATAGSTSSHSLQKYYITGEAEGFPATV

As for `C#C[C@]1(OC(C)=O)CC[C@H]2[C@@H]3CCC4=CC(=O)CC[C@@H]4[C@H]3CC[C@@]21C`, the Potency result in assay [1], in assay [3] and in assay [4] was “inactive” in each case. Moreover, the Potency in assay [2] was 9.44 µM (active).
`O=C(O)c1cc2ccccc2c(Cc2c(O)c(C(=O)O)cc3ccccc23)c1O`: the Potency result in [1], in assay [2], in assay [3], in assay [5] and in [6] was “inactive” in each case.
Regarding `O=C(O)c1c(Cl)c(Cl)c(Cl)c(Cl)c1-c1c2cc(I)c(=O)c(I)c-2oc2c(I)c(O)c(I)cc12`, the Potency in assay [1], in assay [2] and in assay [4] was 23.7 µM (active) each time. In addition, the Potency entry in assay [3], in [7], in [8] and in assay [6] was “inactive” throughout.
Take `C[C@@H]1CCC2[C@@H](C)[C@@H](O)O[C@@H]3O[C@@]4(C)CC[C@@H]1[C@@]23OO4` (stereo not given in full): the Potency was 2.11 µM (active) in assay [1], 0.75 µM (active) in assay [2] and 9.52 µM [inconclusive] (active) in assay [9]. For the same compound, the Potency result in [5], in [10] and in assay [8] was “inactive” in each case.
Regarding `COC(=O)C1=C(C)NC(C)=C(C(=O)O[C@H]2CCN(Cc3ccccc3)C2)[C@H]1c1cccc([N+](=O)[O-])c1`, the results for the Potency in [1], in assay [2] and in assay [9] were 13.3 µM (active), 18.8 µM (active) and 26.8 µM [inhibitor] (active), respectively. Also, the Potency entry in assay [5], in [7], in [10], in [8] and in assay [6] was “inactive” each time.
For `CC(=O)[C@]1(O)Cc2c(O)c3c(c(O)c2[C@@H](O[C@H]2C[C@H](N)[C@H](O)[C@H](C)O2)C1)C(=O)c1c(O)cccc1C3=O`, the Potency in assay [1] was 150 nM (active) and 188 nM (active); in assay [2], 0.119 µM (active); in assay [9] it was 10.7 µM [inconclusive] (active); in assay [7] it was 3.38 µM [inconclusive] (active) and 6.01 µM [inconclusive] (active); in assay [4] it was 18.8 µM (active) and 23.7 µM (active); in assay [6] it was 3.35 µM (active). Besides, in assay [5], the Potency entry is “inactive”.
Consider `OC[C@H]1OC([S-])[C@H](O)[C@@H](O)[C@@H]1O.[Au+]` (stereo not given in full), for which the values for the Potency in assay [1] and in [2] were 10.6 µM (active) and 7.5 µM (active), respectively. For the same compound, the Potency result in [9], in [5], in assay [7], in [10], in assay [8] and in assay [4] was “inactive” in each case. For the same compound, the Potency result in [6] is “inactive”.
For the compound `CC(C)N=c1cc2n(-c3ccc(Cl)cc3)c3ccccc3nc-2cc1Nc1ccc(Cl)cc1`, the Potency in [1] was 7.17 µM (active); in assay [2] it was 6.39 µM (active); in [4] it was 11.4 µM (active). The Potency result in [9], in assay [5], in [7], in assay [10] and in assay [6] was “inactive” in each case.
With `O=C(O)C1CCCN1` (stereo not given), the Potency result in assay [1], in [2], in assay [3], in assay [4] and in assay [6] was “inactive” each time.
For `CC1=C(/C=C/C(C)=C/C=C/C(C)=C/C(=O)Oc2c(C)c(C)c3c(c2C)CC[C@@](C)(CCC[C@H](C)CCC[C@H](C)CCCC(C)C)O3)C(C)(C)CCC1`, the Potency entry in assay [1], in assay [2], in assay [9], in assay [5], in [7] and in assay [10] was “inactive” throughout. The Potency entry in assay [4] was “inactive”. Further, the Potency in assay [8] is 7.5 µM (active).
Consider `CCOC(=O)[C@H](CCc1ccccc1)N[C@@H](C)C(=O)N1CC2(C[C@H]1C(=O)O)SCCS2`, for which the Potency result in [1], in assay [2], in assay [3], in assay [4] and in assay [6] was “inactive” in each case.
With `O=C(O)[C@@H](O)[C@H](O)[C@H](O)[C@@H](O)C(=O)O` (tested in a mixture with another compound), the Potency entry in assay [1], in assay [2], in [3] and in [6] was “inactive” throughout.
As to `CC(C)(C)c1ccc(CN2CCN(C(c3ccccc3)c3ccc(Cl)cc3)CC2)cc1` (stereo not given), the figures for the Potency in assay [1] and in assay [2] were 33.5 µM (active) and 21.1 µM (active), respectively. Besides, the Potency entry in assay [3], in assay [7] and in [4] was “inactive” throughout.
In the case of `N#Cc1ccc2c(c1)N(CCCN1CCC(O)CC1)c1ccccc1S2`, the values for the Potency in assay [1] and in [2] were 9.44 µM (active) and 21.1 µM (active), respectively. The Potency entry in [9], in assay [5], in assay [7], in [10], in assay [8] and in assay [4] was “inactive” throughout. In assay [6], the Potency result was “inactive”.
Consider `CCN(CC)CCC(=O)N1c2ccccc2Sc2ccc(C(F)(F)F)cc21`, for which the Potency was 13.3 µM (active) in assay [1] and 26.6 µM (active) in assay [2]. The Potency entry in assay [9], in assay [5], in assay [7], in [8], in [4] and in assay [6] was “inactive” each time.
`C[C@H]1[C@@H](OC(=O)CCC(=O)O)O[C@@H]2OC3(C)CC[C@H]4[C@H](C)CC[C@@H]1[C@@]24OO3`: the values for the Potency in assay [1], in [2] and in [9] were 2.98 µM (active), 1.06 µM (active) and 7.56 µM [inconclusive] (active), respectively. The Potency result in [5], in [7], in assay [10] and in assay [8] was “inactive” throughout.
For `CN(C)C(=O)CCSC(SCCC(=O)O)c1cccc(/C=C/c2ccc3ccc(Cl)cc3n2)c1` (stereo not given), the Potency in assay [1] is 29.8 µM (active); in assay [2], 26.6 µM (active); in [9], 7.56 µM [inconclusive] (active); in assay [10], 2.37 µM (active). The Potency entry in assay [5], in assay [7], in assay [4] and in [6] was “inactive” in each case.
For the compound `CC(C)(C)NC[C@H](O)COc1ccccc1C1CCCC1`, the Potency is 9.02 µM (active) in assay [1] and 12.7 µM (active) in assay [2]. The Potency result in assay [9], in assay [5], in assay [7], in assay [10] and in assay [6] was “inactive” each time.
For `CCC(c1ccccc1)c1noc(CCN(CC)CC)n1` (stereo not given), the Potency result in [1], in assay [2], in [3], in assay [4] and in assay [6] was “inactive” in each case.
